YB-1 expr inh = YB-1 expression inhibition. U2OS, qRT-PCR YB-1 vs CDIP delta delta Cp, 16 h; hits give high values; zero = DMSO, each unit about twofold. delta delta Cp (YB-1 minus CDIP) (no concentration beside the values). 30,000 compounds, 0.37% hits;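 active means delta delta Cp rounded down to an integer at or above 3, about 3 SD of DMSO wells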;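 further: higher means less YB-1 transcript or more CDIP transcript relative to DMSO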
MITF inh = blocks MITF activity | inhibition, % (concentration not given with the values) | 37,000 compounds, 0.28% hits | AID 2240 | TRPM1 promoter luciferase, luminescence, 24 h; in the data active means inhibition above about 85%;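 further: human melanocyte line stably carrying TRPM1 promoter luciferase reporter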
BJeLR viab HTS = compounds reducing viability of BJeLR cells; BJeLR fibroblasts viability, CellTiterGlo ATP luminescence, 48 h; HRASV12, hTERT and SV40 LT/ST transformed; viability loss activity score, % (concentration not given with the values); 30,000 compounds, 0.64% hits; AID 2275; in the data active means viability loss activity score above about 50%;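 further: higher score means fewer live cells and less ATP luminescence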
ROS inducer = cancer cell ROS induction | U2OS ROS induction, H2DCF-DA fluorescence | ROS induction (% of piperlongumine), % at 10 µM | 46,000 compounds, 2% hits | AID 624156; in the data active means ROS induction above about 79%, passing the limit was not always enough;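 further: 0% = DMSO vehicle median and 100% = reference compound median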
Numbers without * were called inactive; · = no result shown. The list is not random: actives were taken first. Their share in the collection is about 2.5%.

SMILES	YB-1 expr inh	MITF inh	BJeLR viab HTS	ROS inducer
CN(C)CCN(C(=O)C1CCCCC1)c1nc2ccc(Br)cc2s1	·	·	2	94*
C[C@@H]1CN([C@H](C)CO)C(=O)c2cc(NC(=O)Cc3ccccc3)ccc2O[C@@H]1CN(C)S(=O)(=O)c1ccccc1	18*	1	-2	-2
COc1ccc(NC(=O)N(C)C[C@@H]2Oc3c(NC(=O)C4CC4)cccc3C(=O)N([C@@H](C)CO)C[C@H]2C)cc1	0.32	-11	0	87*
Clc1ccc(CO/N=C(\Cn2ccnc2)c2ccc(Cl)cc2Cl)c(Cl)c1	-0.56	93*	-10	35
CN(C)c1ccc(C(=C2C=CC(=[N+](C)C)C=C2)c2ccc(N(C)C)cc2)cc1	-0.27	109*	127*	341*
COc1ccc(C2NC(=S)NC(C)=C2C(=O)Nc2cc(OC)c(Cl)cc2OC)c(OC)c1 (stereo not given)	·	20	·	·
C[N+]1(C)CCCC(OC(=O)C(O)(c2ccccc2)c2ccccc2)C1 (stereo not given)	8.9*	-4	-2	-11
C=CCNC(=O)[C@@H]1[C@H]2C(=O)O[C@H](c3ccccc3)[C@H](c3ccccc3)N2[C@H](c2ccccc2OCCO)[C@@]12C(=O)N(C(=O)OCCOC)c1ccc(C#CCCO)cc12	-0.21	·	·	37
C[C@H]1CN([C@@H](C)CO)C(=O)c2cc(NC(=O)C3CC3)ccc2O[C@H]1CN(C)CC1CC1	13*	2	-4	-25
COc1ccc(NC(=O)N(C)C[C@H]2Oc3ccc(NC(=O)Cc4ccccc4)cc3CC(=O)N([C@@H](C)CO)C[C@@H]2C)cc1	0.18	4	·	100*
CC(C)(C)c1ccc(NC(=O)c2ccc(N3C(=O)CSCC3=O)cc2)cc1	·	·	8	150*
Cc1ccc(C(=O)Cn2c3c(sc2=N)CCCC3)cc1	0.091	88*	4	25
N#Cc1c(C(F)(F)F)cc(-c2cccs2)nc1S/C=C/C(=O)c1ccccc1	0.25	5	57*	126*
C[C@H](CO)N1C[C@H](C)[C@H](CN(C)Cc2ccc(Oc3ccccc3)cc2)Oc2c(NC(=O)c3nc4ccccc4s3)cccc2C1=O	0.25	11	-1	48
C/C=C(/C)C(=O)O[C@H]1[C@H](OC(=O)/C=C/c2ccccc2)[C@@]23C(CC1(C)C)[C@]1(CCC4[C@@]5(C)CC[C@H](O[C@@H]6O[C@H](C(=O)O)[C@@H](O)[C@H](O[C@@H]7O[C@H](CO)[C@H](O)[C@H](O)[C@H]7O[C@@H]7O[C@@H](C)[C@H](O)[C@@H](O)[C@H]7O[C@@H]7OC[C@](O)(CO)[C@H]7O)[C@H]6O[C@@H]6O[C@H](CO)[C@H](O)[C@H](O)[C@H]6O)C(C)(C)C5CC[C@@]4(C)[C@]1(C)C[C@H]2O)O[C@H]3O (stereo not given in full)	-0.43	90*	80*	-48
CCCCc1nc2sc3c(Cl)ncnc3c2c2c1COC(C)(C)C2	·	·	0	113*
CS(=O)CCNC(=O)Nc1ccc(Cl)c(Cl)c1 (stereo not given)	·	·	-5	-10
CCC1CCCCN1C(=O)CSc1nc2c(c(=O)n1Cc1ccccc1)SC(C)C2 (stereo not given)	·	·	6	·
CCOC(=O)c1c(CS(=O)c2ccc(Cl)cc2)oc2c(F)c(F)c(F)c(F)c12 (stereo not given)	·	·	-5	-3
COc1ccc(S(=O)(=O)N(C)C[C@@H]2OCCCC[C@@H](C)Oc3ccc(NS(=O)(=O)c4ccc(F)cc4)cc3C(=O)N([C@H](C)CO)C[C@@H]2C)cc1	-0.24	36	·	128*
Cc1ccc(OC(=O)c2cc(S(=O)(=O)N3CCCC3)ccc2C)cc1C	·	·	0	4
COc1ccc(OC)c(C2N=C(Nc3nc4ccccc4s3)NC3=C2C(=O)CC(C)(C)C3)c1 (stereo not given)	·	48	·	·
COC(/C=C/C(OC(C)=O)C(C)OC(C)=O)C(O)C1CC=CC(=O)O1 (stereo not given)	0.11	-16	-3	105*
C[C@@H]1CN([C@H](C)CO)C(=O)c2cc(NC(=O)Nc3cccc4ccccc34)ccc2O[C@@H]1CN(C)C(=O)Nc1ccccc1	-0.2	-13	-1	84*
CC(C)NC(=O)N(C)C[C@H]1Oc2ccc(N(C)C)cc2CC(=O)N([C@@H](C)CO)C[C@@H]1C	0.1	1	·	-5
SMILES	YB-1 expr inh	MITF inh	BJeLR viab HTS	ROS inducer
COCCOC(=O)N1C(=O)[C@@]2(c3ccccc31)[C@H](C(N)=O)[C@H]1C(=O)O[C@H](c3ccccc3)[C@H](c3ccccc3)N1[C@@H]2c1ccc(OCCO)cc1	0.61	·	·	124*
COc1ccc(NC(=O)N(C)C[C@@H]2Oc3ccc(NC(=O)Cc4ccccc4)cc3CC(=O)N([C@@H](C)CO)C[C@@H]2C)cc1	-0.027	-2	·	-7
COc1ccc(S(=O)(=O)N2Cc3ccccc3CC2C(=O)N2CCCCC2)cc1 (stereo not given)	·	·	4	-11
C[C@@H]1CCCCO[C@@H](CN(C)Cc2ccc(Cl)c(Cl)c2)[C@@H](C)CN([C@H](C)CO)C(=O)c2cc(NC(=O)Cc3ccccc3)ccc2O1	0.36	59	·	131*
O=C(O)CCC(=O)Nc1ccc2c(c1)C(=O)NC2=O	·	7	·	-6
C[C@@H]1CCCCO[C@@H](CN(C)S(=O)(=O)c2ccccc2)[C@@H](C)CN([C@H](C)CO)C(=O)c2cc(NC(=O)Nc3ccc(F)cc3)ccc2O1	0.21	14	·	105*
COc1ccc(C2C(C(=O)NCc3cccnc3)c3ccccc3C(=O)N2c2ccc(OC)cc2)cc1 (stereo not given)	·	·	13	·
C[C@H]1CN([C@@H](C)CO)C(=O)c2cccc(NC(=O)c3nc4ccccc4s3)c2O[C@H]1CN(C)Cc1ccccc1	0.21	-6	1	11
N#CCNC(=O)c1ccc(Br)cc1	·	·	1	-8
C[C@H](CO)N1C[C@H](C)[C@H](CN(C)C(=O)Nc2ccccc2)Oc2c(NC(=O)Nc3ccc(F)cc3)cccc2C1=O	3*	17	-4	0
CCOC(=O)CSc1nc(Nc2ccccc2)c2cnc(N3CCOCC3)nc2n1	0.02	4	1	150*
CC(C)(C)c1ccc(NC(=O)c2ccc(C(C)(C)C)s2)cc1	·	·	2	-3
C[C@H](CO)N1C[C@H](C)[C@H](CN(C)S(=O)(=O)c2cccs2)Oc2ncc(C#CC(C)(C)O)cc2C1=O	9.9*	·	·	0
C[C@@H]1CN([C@H](C)CO)C(=O)c2cc(NC(=O)C3CCCCC3)ccc2O[C@H]1CN(C)S(=O)(=O)c1cn(C)cn1	-0.2	-13	0	-8
O=C(NC1CC1)c1ccc2c(c1)N(Cc1ccccc1)C(=O)CS2	·	·	-3	-1
CCc1nc(N)nc(N)c1-c1ccc(Cl)cc1	0.15	1	77*	-2
C[C@H](CO)N1C[C@H](C)[C@H](CN(C)S(=O)(=O)c2ccc(Cl)cc2)Oc2ccc(NC(=O)C3CC3)cc2CC1=O	-0.22	17	·	123*
CCN(CC)S(=O)(=O)c1ccc(Cl)c(C(=O)Oc2ccc(C)c(C)c2)c1	9.1*	1	1	14
Cc1nc2cc(NC(=O)NCc3ccco3)ccc2n1C	·	-104	·	100*
C[C@@H]1CCCCO[C@H](CN(C)S(=O)(=O)c2ccc(F)cc2)[C@@H](C)CN([C@H](C)CO)C(=O)c2cc(NS(=O)(=O)c3ccc(F)cc3)ccc2O1	0.099	18	·	37
C[C@H](CO)N1C[C@H](C)[C@H](CN(C)Cc2ccc(Cl)c(Cl)c2)Oc2ccc(NC(=O)CCC(F)(F)F)cc2CC1=O	0.14	-1	·	151*
CCCn1c2ccc(C)cc2c2nnc(SCCN3CCOCC3)nc21	0.32	17	2	142*
